# Assay results published in PubChem BioAssay AID1159580 (chemical genetic matrix, 2015).
# In all, about 5,500 compounds went through this assay and about 2,000 (36%) were called active. Inconclusive results (about 18%) are left out. The list shows a part of the results. Unmarked numbers belong to inactive results. No stated cut-off is given here; in the data, active means normalized growth mostly below about 0.91 (no sharp cut-off); inconclusive means no clear call, values can overlap the other calls; inactive means mostly above about 0.92.
# Experiment: chemical genetic growth profiling, strain panel (AID 1159580);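 further: tested at 20 µM; growth read once vehicle control cultures reached saturation at 30 °C; 1 = growth at the plate median or of vehicle wells; lower values mean less growth of the strain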
# Conditions: growth OD
# [1] = S. cerevisiae deletion strains, locus YAL013W, strain DEP1, active compounds read low
# [2] = S. cerevisiae deletion strains, locus YAL040C, strain CLN3, active compounds read low
# [3] = S. cerevisiae deletion strains, locus YCL061C, strain MRC1 (second series), active compounds read low
# [4] = S. cerevisiae deletion strains, locus YDR363W, strain ESC2, active compounds read low
# [5] = S. cerevisiae deletion strains, locus YER002W, strain NOP16, active compounds read low
# [6] = S. cerevisiae deletion strains, locus YMR263W, strain SAP30, active compounds read low
# [7] = S. cerevisiae deletion strains, locus YMR307W, strain GAS1, active compounds read low
# [8] = S. cerevisiae deletion strains, locus YNL153C, strain GIM3, active compounds read low
# [9] = S. cerevisiae deletion strains, locus YNL175C, strain NOP13, active compounds read low
# [10] = S. cerevisiae deletion strains, locus YNL197C, strain WHI3, active compounds read low
# [11] = S. cerevisiae deletion strains, locus YNL224C, strain SQS1, active compounds read low
# [12] = S. cerevisiae deletion strains, locus YOR083W, strain WHI5 (second series), active compounds read low
# [13] = S. cerevisiae deletion strains, locus YPL241C, strain CIN2, active compounds read low
# [14] = S. cerevisiae deletion strains, locus YDR150W, strain NUM1, active compounds read low
# [15] = S. cerevisiae deletion strains, locus YGR078C, strain PAC10, active compounds read low
# [16] = S. cerevisiae deletion strains, locus YJR075W, strain HOC1, active compounds read low
# [17] = S. cerevisiae deletion strains, locus YPL055C, strain LGE1, active compounds read low
# [18] = S. cerevisiae deletion strains, locus YDL101C, strain DUN1, active compounds read low
# [19] = S. cerevisiae deletion strains, locus YHR030C, strain SLT2, active compounds read low
# [20] = S. cerevisiae deletion strains, locus YBR229C, strain ROT2, active compounds read low
# [21] = S. cerevisiae deletion strains, locus YDL134C, strain PPH21, active compounds read low
# [22] = S. cerevisiae deletion strains, locus YEL061C, strain CIN8, active compounds read low
# [23] = S. cerevisiae deletion strains, locus YHR087W, strain rtc3, active compounds read low
# [24] = S. cerevisiae deletion strains, locus YJR043C, strain POL32, active compounds read low
# [25] = S. cerevisiae deletion strains, locus YKL190W, strain CNB1, active compounds read low
# [26] = S. cerevisiae deletion strains, locus YLR039C, strain RIC1, active compounds read low
# [27] = S. cerevisiae deletion strains, locus YLR058C, strain SHM2 (second series), active compounds read low
# [28] = S. cerevisiae deletion strains, locus YLR085C, strain ARP6, active compounds read low
# [29] = S. cerevisiae deletion strains, locus YLR262C, strain YPT6, active compounds read low
# [30] = S. cerevisiae deletion strains, locus YML094W, strain GIM5, active compounds read low
# [31] = S. cerevisiae deletion strains, locus YMR219W, strain ESC1, active compounds read low
# [32] = S. cerevisiae deletion strains, locus YNL298W, strain CLA4 (second series), active compounds read low
# [33] = S. cerevisiae deletion strains, locus YNL322C, strain KRE1, active compounds read low
# [34] = S. cerevisiae deletion strains, locus YNR030W, strain Alg12, active compounds read low
# [35] = S. cerevisiae deletion strains, locus YPR135W, strain CTF4, active compounds read low
# [36] = S. cerevisiae strains, strain wild type, active compounds read low
structure (smiles),measurement,setting,value
O=C(O)/C=C/C(O)c1ccc(Cl)cc1 (centres undefined),normalized growth,[1],0.986
same,normalized growth,[2],1.07
same,normalized growth,[3],0.982
same,normalized growth,[4],1.02
same,normalized growth,[5],1
same,normalized growth,[6],0.983
same,normalized growth,[7],1.03
same,normalized growth,[8],0.997
same,normalized growth,[9],0.997
same,normalized growth,[10],0.986
same,normalized growth,[11],0.98
same,normalized growth,[12],0.998
same,normalized growth,[13],0.985
CC(N)c1cccc(Cl)c1Cl (centres undefined),normalized growth,[1],1.01
same,normalized growth,[2],0.969
same,normalized growth,[3],1
same,normalized growth,[14],0.996
same,normalized growth,[4],1.08
same,normalized growth,[5],1.01
same,normalized growth,[15],0.981
same,normalized growth,[16],1.02
same,normalized growth,[6],1
same,normalized growth,"S. cerevisiae deletion strains, locus YNL128W, strain TEP1, active compounds read low",1.01
same,normalized growth,[8],0.972
same,normalized growth,[9],0.981
same,normalized growth,[10],0.953
same,normalized growth,[11],1.01
same,normalized growth,[12],1.01
same,normalized growth,[17],1.07
Cc1c(S(=O)(=O)Nc2cccc([N+](=O)[O-])c2)sc2ccc(Cl)cc12,normalized growth,"S. cerevisiae deletion strains, locus YAR019C, strain CDC15, active compounds read low",0.965
same,normalized growth,"S. cerevisiae deletion strains, locus YBL105C, strain PKC1, active compounds read low",0.973
same,normalized growth,"S. cerevisiae deletion strains, locus YBR135W, strain CKS1, active compounds read low",0.968
same,normalized growth,"S. cerevisiae deletion strains, locus YBR136W, strain MEC1, active compounds read low",0.973
same,normalized growth,"S. cerevisiae deletion strains, locus YBR160W, strain CDC28, active compounds read low",0.967
same,normalized growth,"S. cerevisiae deletion strains, locus YDL017W, strain CDC7, active compounds read low",0.972
same,normalized growth,"S. cerevisiae deletion strains, locus YDL028C, strain MPS1, active compounds read low",0.979
same,normalized growth,[18],0.963
same,normalized growth,"S. cerevisiae deletion strains, locus YDL108W, strain KIN28, active compounds read low",0.981
same,normalized growth,"S. cerevisiae deletion strains, locus YDL132W, strain cdc53, active compounds read low",0.955
same,normalized growth,"S. cerevisiae deletion strains, locus YDL214C, strain PRR2, active compounds read low",0.991
same,normalized growth,"S. cerevisiae deletion strains, locus YDR052C, strain DBF4, active compounds read low",0.958
same,normalized growth,"S. cerevisiae deletion strains, locus YDR054C, strain cdc34, active compounds read low",0.969
same,normalized growth,"S. cerevisiae deletion strains, locus YDR226W, strain ADK1, active compounds read low",0.966
same,normalized growth,"S. cerevisiae deletion strains, locus YDR477W, strain SNF1, active compounds read low",0.979
same,normalized growth,"S. cerevisiae deletion strains, locus YER123W, strain YCK3, active compounds read low",1.01
same,normalized growth,"S. cerevisiae deletion strains, locus YER133W, strain GLC7, active compounds read low",0.982
same,normalized growth,"S. cerevisiae deletion strains, locus YFL009W, strain cdc4, active compounds read low",0.97
same,normalized growth,"S. cerevisiae deletion strains, locus YFL029C, strain CAK1, active compounds read low",0.97
same,normalized growth,"S. cerevisiae deletion strains, locus YFR003C, strain YPI1, active compounds read low",0.98
same,normalized growth,"S. cerevisiae deletion strains, locus YFR019W, strain FAB1, active compounds read low",0.975
same,normalized growth,"S. cerevisiae deletion strains, locus YFR028C, strain CDC14, active compounds read low",0.973
same,normalized growth,"S. cerevisiae deletion strains, locus YGR040W, strain KSS1, active compounds read low",0.96
same,normalized growth,"S. cerevisiae deletion strains, locus YGR052W, strain FMP48, active compounds read low",1.09
same,normalized growth,"S. cerevisiae deletion strains, locus YGR092W, strain DBF2, active compounds read low",0.932
same,normalized growth,[19],0.752 (active)
same,normalized growth,"S. cerevisiae deletion strains, locus YHR079C, strain IRE1, active compounds read low",0.913
same,normalized growth,"S. cerevisiae deletion strains, locus YHR082C, strain KSP1, active compounds read low",1.01
same,normalized growth,"S. cerevisiae deletion strains, locus YHR205W, strain SCH9, active compounds read low",0.986
same,normalized growth,"S. cerevisiae deletion strains, locus YIL147C, strain SLN1, active compounds read low",0.976
same,normalized growth,"S. cerevisiae deletion strains, locus YJL095W, strain BCK1, active compounds read low",0.979
same,normalized growth,"S. cerevisiae deletion strains, locus YJL128C, strain PBS2, active compounds read low",0.963
same,normalized growth,"S. cerevisiae deletion strains, locus YJL157C, strain FAR1, active compounds read low",1.01
same,normalized growth,"S. cerevisiae deletion strains, locus YJR016C, strain ILV3, active compounds read low",0.969
same,normalized growth,"S. cerevisiae deletion strains, locus YJR066W, strain TOR1 (second series), active compounds read low",0.999
same,normalized growth,"S. cerevisiae deletion strains, locus YJR066W, strain TOR1, active compounds read low",1.03
same,normalized growth,"S. cerevisiae deletion strains, locus YKL048C, strain ELM1, active compounds read low",0.967
same,normalized growth,"S. cerevisiae deletion strains, locus YKL067W, strain YNK1, active compounds read low",0.99
same,normalized growth,"S. cerevisiae deletion strains, locus YKL101W, strain HSL1, active compounds read low",0.981
same,normalized growth,"S. cerevisiae deletion strains, locus YKL193C, strain SDS22, active compounds read low",0.971
same,normalized growth,"S. cerevisiae deletion strains, locus YKL203C, strain TOR2, active compounds read low",1
same,normalized growth,"S. cerevisiae deletion strains, locus YLR113W, strain HOG1, active compounds read low",0.878
same,normalized growth,"S. cerevisiae deletion strains, locus YLR133W, strain CKI1, active compounds read low",0.989
same,normalized growth,"S. cerevisiae deletion strains, locus YLR403W, strain SFP1, active compounds read low",0.954
same,normalized growth,"S. cerevisiae deletion strains, locus YML070W, strain DAK1, active compounds read low",0.974
same,normalized growth,"S. cerevisiae deletion strains, locus YMR001C, strain CDC5, active compounds read low",0.974
same,normalized growth,"S. cerevisiae deletion strains, locus YMR205C, strain PFK2 (second series), active compounds read low",0.992
same,normalized growth,"S. cerevisiae deletion strains, locus YMR277W, strain FCP1, active compounds read low",0.989
same,normalized growth,"S. cerevisiae deletion strains, locus YNL006W, strain LST8, active compounds read low",0.966
same,normalized growth,"S. cerevisiae deletion strains, locus YNL020C, strain ARK1, active compounds read low",0.972
same,normalized growth,"S. cerevisiae deletion strains, locus YNL161W, strain CBK1, active compounds read low",0.971
same,normalized growth,"S. cerevisiae deletion strains, locus YNL183C, strain NPR1, active compounds read low",0.926
same,normalized growth,"S. cerevisiae deletion strains, locus YNL207W, strain RIO2, active compounds read low",0.983
same,normalized growth,"S. cerevisiae deletion strains, locus YNL222W, strain SSU72, active compounds read low",0.966
same,normalized growth,"S. cerevisiae deletion strains, locus YNL307C, strain MCK1 (second series), active compounds read low",0.988
same,normalized growth,"S. cerevisiae deletion strains, locus YOL078W, strain AVO1, active compounds read low",0.975
same,normalized growth,"S. cerevisiae deletion strains, locus YOL136C, strain PFK27, active compounds read low",0.968
same,normalized growth,"S. cerevisiae deletion strains, locus YOR061W, strain CKA2, active compounds read low",0.966
same,normalized growth,"S. cerevisiae deletion strains, locus YOR119C, strain RIO1, active compounds read low",1.08
same,normalized growth,"S. cerevisiae deletion strains, locus YOR231W, strain MKK1, active compounds read low",0.955
same,normalized growth,"S. cerevisiae deletion strains, locus YOR329C, strain SCD5, active compounds read low",0.971
same,normalized growth,"S. cerevisiae deletion strains, locus YPL031C, strain PHO85, active compounds read low",0.985
same,normalized growth,"S. cerevisiae deletion strains, locus YPL153C, strain RAD53, active compounds read low",0.962
same,normalized growth,"S. cerevisiae deletion strains, locus YPL204W, strain HRR25, active compounds read low",0.964
same,normalized growth,"S. cerevisiae deletion strains, locus YPL209C, strain IPL1, active compounds read low",0.973
same,normalized growth,"S. cerevisiae deletion strains, locus YPL256C, strain CLN2, active compounds read low",0.926
same,normalized growth,"S. cerevisiae deletion strains, locus YPR025C, strain CCL1, active compounds read low",0.97
same,normalized growth,"S. cerevisiae deletion strains, locus YPR106W, strain ISR1, active compounds read low",0.971
same,normalized growth,"S. cerevisiae deletion strains, locus YPR111W, strain DBF20, active compounds read low",0.965
same,normalized growth,"S. cerevisiae deletion strains, strain NNK1, active compounds read low",0.951
same,normalized growth,"S. cerevisiae deletion strains, strain TSCII, active compounds read low",0.964
Cc1nn(-c2ccccc2)nc1-c1nnc(-c2ccc(Cl)cc2)o1,normalized growth,[1],1.02
same,normalized growth,[20],1.01
same,normalized growth,"S. cerevisiae deletion strains, locus YCL061C, strain MRC1, active compounds read low",0.986
same,normalized growth,[18],0.995
same,normalized growth,[21],1
same,normalized growth,[14],1
same,normalized growth,[22],1.01
same,normalized growth,[15],0.993
same,normalized growth,"S. cerevisiae deletion strains, locus YGR229C, strain SMI1, active compounds read low",1.01
same,normalized growth,[19],1.03
same,normalized growth,[23],1.04
same,normalized growth,[24],1.02
same,normalized growth,[16],1
same,normalized growth,[25],1.01
same,normalized growth,[26],1.04
same,normalized growth,[27],1.02
same,normalized growth,[28],1.03
same,normalized growth,[29],1.03
same,normalized growth,[30],1.04
same,normalized growth,[31],0.998
same,normalized growth,[6],1.05
same,normalized growth,[7],1.07
same,normalized growth,[8],1
same,normalized growth,[32],1.01
same,normalized growth,[33],0.988
same,normalized growth,[34],1.03
same,normalized growth,[17],1.01
same,normalized growth,[13],1
same,normalized growth,[35],0.98
same,normalized growth,[36],1.01
FC(F)(F)Oc1ccccc1-c1nnc(-c2ccc(Cl)cc2)o1,normalized growth,[1],0.946
same,normalized growth,[20],0.968
same,normalized growth,[18],0.971
same,normalized growth,[21],0.963
same,normalized growth,[14],0.912
same,normalized growth,[22],0.931
same,normalized growth,[15],0.934
same,normalized growth,[19],0.442 (active)
same,normalized growth,[23],0.924
same,normalized growth,"S. cerevisiae deletion strains, locus YJL187C, strain SWE1, active compounds read low",0.957
same,normalized growth,[24],0.975
same,normalized growth,[16],0.87 (active)
same,normalized growth,[25],0.9 (active)
same,normalized growth,[26],0.874
same,normalized growth,[27],0.95
same,normalized growth,[28],0.68 (active)
same,normalized growth,[29],0.963
same,normalized growth,[30],0.878
same,normalized growth,[31],0.966
same,normalized growth,[6],0.948
same,normalized growth,[8],0.976
same,normalized growth,[32],0.872
same,normalized growth,[33],0.944
same,normalized growth,[34],0.837 (active)
same,normalized growth,"S. cerevisiae deletion strains, locus YOL006C, strain TOP1, active compounds read low",0.767
same,normalized growth,[17],0.851
same,normalized growth,[13],0.852 (active)
same,normalized growth,[35],0.73
same,normalized growth,[36],0.94
